# Several values for one entry are separate records, joined by “and”; a condition that tells them apart may be missing. Equal entries are not always repeated. Inconclusive results are not listed. Activity calls are given as the source filed them. The calls were made as follows: active = hit-call score of the fitted dose curve at least 0.9, where 1 is the maximum; inconclusive = response in the unintended direction; inactive = score below 0.9.
# Legend:
# [1] = target: Luciferin 4-monooxygenase (Photinus pyralis) (UniProt P08659); test: CCTE_Simmons_QuantiLum_inhib_2: CCTE's Firefly Luciferase Inhibition Assay, Simmons Lab (AID 2283767);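 as to AC50: potency for inhibitors that lower luciferase luminescence relative to DMSO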
# Luciferin 4-monooxygenase (Photinus pyralis), sequence (P08659 whole entry, looked up): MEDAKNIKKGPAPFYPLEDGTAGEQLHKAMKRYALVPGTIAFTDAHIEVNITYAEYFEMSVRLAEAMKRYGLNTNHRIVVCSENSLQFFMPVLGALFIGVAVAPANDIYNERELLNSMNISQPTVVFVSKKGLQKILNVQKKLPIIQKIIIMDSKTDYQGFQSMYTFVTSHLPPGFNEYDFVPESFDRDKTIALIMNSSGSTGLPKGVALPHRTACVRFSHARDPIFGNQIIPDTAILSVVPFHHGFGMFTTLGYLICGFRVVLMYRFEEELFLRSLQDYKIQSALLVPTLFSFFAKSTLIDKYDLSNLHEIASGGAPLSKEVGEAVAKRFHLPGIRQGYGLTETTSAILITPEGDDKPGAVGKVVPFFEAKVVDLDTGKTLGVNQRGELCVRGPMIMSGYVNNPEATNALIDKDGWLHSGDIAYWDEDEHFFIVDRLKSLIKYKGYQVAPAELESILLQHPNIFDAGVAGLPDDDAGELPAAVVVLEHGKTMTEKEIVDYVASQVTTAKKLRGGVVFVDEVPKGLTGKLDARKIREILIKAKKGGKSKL
# How it was run: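 First, 5 ng purified luciferase in phosphate buffer with BSA is dispensed per well. Next, test chemicals (5 nM to 87.5 uM final, 0.5% DMSO) are added and incubated 30 min at 37C in darkness. Finally, luciferin reagent is injected and luminescence read kinetically.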
# [2] = ACEA_AR_antagonist_AUC_viability: ACEA Biosciences xCELLigence Real-Time Cell Analysis on Androgen Receptor Antagonism for Viability (AID 2283776);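 also: 22Rv1 human prostate cancer cells growing on impedance electrode plates; area under impedance growth curve at 80 h after dosing as viability; hits lower the growth signal relative to DMSO meaning cytotoxicity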
# How it was run: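 Impedance read-out (RT-CES): area under growth curve at 80 h post-dose, loss of signal scored vs DMSO baseline. 22Rv1 cells; 8-pt 1:4 series, top 100 uM final, ≤0.5% DMSO; biological duplicate.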
# [3] = ACEA_ER_AUC_viability: ACEA Biosciences xCELLigence Real-Time Cell Analysis on Estrogen Receptor Agonism for Viability (AID 2283782);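 also: hit means loss of impedance signal meaning reduced cell growth or viability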
# How it was run: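 Viability endpoint: reduced impedance area under the curve relative to DMSO, recorded by real-time electrode sensing over ~80 h of continuous exposure. Duplicate plates of T47D in hormone-depleted medium; eight concentrations, 1:4 dilutions, 100 uM maximum.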
# [4] = ArunA_Migration_hNP: ArunA Biomedical's Oris Neuroprogenitor (hNP) Cell Migration Assay (AID 2283754)
# How it was run: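 Readout is calcein-AM fluorescence (ex494/em517) of cells migrating into the detection zone, relative to DMSO. hNP1 cells (H9-derived) grown on Matrigel behind stoppers 16 h, then stoppers pulled and chemical applied 72 h; cytochalasin D as control.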
# [5] = ArunA_Migration_hNC: ArunA Biomedical's Oris Neural Crest (hNC) Cell Migration Assay (AID 2283755)
# How it was run: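 Calcein-AM fluorescence (ex494 nm/em 517 nm) in the stopper-defined detection zone quantifies migration of hNC cells after 72 h chemical exposure; 60,000 cells/well plated on Matrigel with LIF and bFGF, 16 h pre-incubation. DMSO baseline.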
# [6] = ArunA_NOG_NucleusCount: ArunA Biomedical's Neurite Outgrowth (NOG) Assay for Nucleus Count (AID 2283756)
# How it was run: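 Viable neuron count, from Hoechst nuclei passing size and intensity gates, imaged at 20x on differentiated H9-derived human neurons. Exposure lasted 48 h from seeding; activity was scored relative to DMSO.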
# [7] = ArunA_NOG_NeuriteLength: ArunA Biomedical's Neurite Outgrowth (NOG) Assay for Neurite Length (AID 2283757)
# How it was run: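 Total neurite length per neuron, from traced βIII-tubulin-labelled processes longer than 10 um on viable Hoechst-gated cells, was scored as decrease from DMSO. Cells were hESC (H9)-derived neurons given 48 h chemical exposure immediately after seeding.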
# [8] = ArunA_NOG_NeuritesPerNeuron: ArunA Biomedical's Neurite Outgrowth (NOG) Assay for Neurites Per Neuron (AID 2283758)
# How it was run: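 Differentiated human H9-derived neurons exposed to chemicals for 48 h from seeding, then stained with Hoechst and βIII-tubulin/DyLight 488. Automated imaging counted neurites (processes >10 um) per valid neuron; loss of signal versus DMSO scored.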
# [9] = ArunA_NOG_BranchPointsPerNeurite: ArunA Biomedical's Neurite Outgrowth (NOG) Assay for Branch Points Per Neurite (AID 2283759)
# How it was run: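 Automated image analysis traced neurites (processes >10 um) from valid cell bodies after Hoechst and βIII-tubulin staining. hNN cells from H9 embryonic stem cells, 48 h exposure. Fitted bidirectionally against DMSO.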
# [10] = ACEA_AR_agonist_AUC_viability: ACEA Biosciences xCELLigence Real-Time Cell Analysis on Androgen Receptor Agonism for Viability (AID 2283775);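 also: viability read 80 hours after compound addition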
# How it was run: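 22Rv1 cells; impedance growth kinetics; 8-pt 1:4 dilutions from 100 uM top final, ≤0.5% DMSO; n = 2; 80 h read; AUC viability, loss-of-signal vs DMSO.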
# AR (gene 367) [11] = target: AR (gene 367) (UniProt P10275); test: ACEA_AR_agonist_80hr: ACEA Biosciences xCELLigence Real-Time Cell Analysis on Androgen Receptor Agonism for Proliferation (AID 2283783);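 also: hits increase impedance growth signal above DMSO baseline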
# AR (gene 367), sequence (P10275 whole entry, looked up): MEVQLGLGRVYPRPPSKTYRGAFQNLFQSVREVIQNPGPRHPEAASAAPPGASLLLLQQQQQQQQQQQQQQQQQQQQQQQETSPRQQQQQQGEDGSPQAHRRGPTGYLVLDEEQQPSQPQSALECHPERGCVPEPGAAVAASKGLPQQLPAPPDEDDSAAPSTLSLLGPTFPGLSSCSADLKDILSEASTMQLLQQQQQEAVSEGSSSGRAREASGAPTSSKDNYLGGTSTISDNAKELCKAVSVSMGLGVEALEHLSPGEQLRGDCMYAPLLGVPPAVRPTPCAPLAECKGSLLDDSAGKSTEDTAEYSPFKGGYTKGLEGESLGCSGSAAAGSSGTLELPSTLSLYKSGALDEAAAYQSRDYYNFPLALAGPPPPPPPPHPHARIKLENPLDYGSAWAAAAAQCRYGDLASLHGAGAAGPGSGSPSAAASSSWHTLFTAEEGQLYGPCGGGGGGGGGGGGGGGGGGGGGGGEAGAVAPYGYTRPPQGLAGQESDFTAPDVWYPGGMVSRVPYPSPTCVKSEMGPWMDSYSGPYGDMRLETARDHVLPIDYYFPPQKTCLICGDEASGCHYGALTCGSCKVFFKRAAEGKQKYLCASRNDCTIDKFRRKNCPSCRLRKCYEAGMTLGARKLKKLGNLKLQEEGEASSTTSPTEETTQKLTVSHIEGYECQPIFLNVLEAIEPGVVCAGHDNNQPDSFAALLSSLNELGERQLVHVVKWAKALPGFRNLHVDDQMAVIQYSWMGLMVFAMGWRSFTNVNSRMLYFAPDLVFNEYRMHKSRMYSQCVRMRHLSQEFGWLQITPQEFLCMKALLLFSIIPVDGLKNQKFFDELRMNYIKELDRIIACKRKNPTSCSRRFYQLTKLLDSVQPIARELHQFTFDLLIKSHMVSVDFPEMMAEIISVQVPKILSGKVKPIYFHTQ
# How it was run: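 Eight concentrations, 1:4 serial dilution from a 100 uM final top, in biological duplicate. Impedance-based real-time growth of 22Rv1 cells after overnight baseline, recorded hourly and read at 80 hours. Controls: testosterone, MG132, assay media.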
# [12] = STM_H9_NormalizedViability: Cytotoxicity Assessment at 120 hours in the Stemina devTOX quickPredict H9 human embryonic stem cell (hESC)-based Assay (AID 2283784)
# How it was run: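 Viability of the cell layer was taken from live-cell protease cleavage of a fluorogenic substrate after compound exposure of undifferentiated H9 stem cells, with replenishment each 24h. Fluorescence was normalized to vehicle (0.1% DMSO).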
# AR (gene 367) [13] = target: AR (gene 367) (UniProt P10275); test: ACEA_AR_antagonist_80hr: ACEA Biosciences xCELLigence Real-Time Cell Analysis on Androgen Receptor Antagonism for Proliferation (AID 2283787);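 also: 22Rv1 human prostate cancer cells with growth followed by electrical impedance; hits lower the impedance growth signal relative to DMSO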
# How it was run: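 Impedance-based real-time growth of 22Rv1 prostate cells, read 80 h after dosing. Eight concentrations, 1:4 series, top 100 uM final (0.5% DMSO), n = 2; signal decrease scored against DMSO.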
compound,measurement,setting,value
O=C1c2c(O)cccc2Cc2cccc(O)c21,outcome,[1],inactive
same,outcome,[2],inactive
same,outcome,[3],inactive
Cc1occc(=O)c1O,outcome,[1],inactive
same,outcome,[2],inactive
CCCCC(CC)COP(=O)(OCC(CC)CCCC)OCC(CC)CCCC (configuration not stated),outcome,[4],inactive
same,outcome,[5],inactive
same,outcome,[6],inactive
same,outcome,[7],inactive
same,outcome,[8],inactive
same,outcome,[9],inactive
same,AC50,[2],16.8 µM (active)
CC(C)c1cccc(C(C)C)c1NC(=O)NS(=O)(=O)c1cc(C(C)(C)O)co1,AC50,[10],28.2 µM (active)
same,AC50,[2],19 µM (active)
O=C1O[C@H]([C@H](O)CO)C(O)=C1O,outcome,[1],inactive
CC(C)NCC(O)c1ccc(O)c(O)c1 (configuration not stated),outcome,[1],inactive
Nc1nc(=S)c2[nH]cnc2[nH]1,AC50,[1],11.2 µM (active)
same,AC50,[2],0.212 µM (active)
same,AC50,[3],0.237 µM (active)
same,outcome,AR (gene 367) [11],inactive
same,AC50,[12],3.32 µM (active)
same,AC50,AR (gene 367) [13],0.198 µM (active)
Nc1nc(Cl)nc2c1ncn2[C@H]1C[C@H](O)[C@@H](CO)O1,AC50,[4],289 nM (active) and 52.1 nM (active)
same,AC50,[5],120 nM (active) and 32 nM (active)
same,AC50,[6],1.81 µM (active)
same,AC50,[7],1.74 µM (active)
same,AC50,[8],1.58 µM (active)
same,AC50,[9],3.41 µM (active)
same,AC50,[2],1.45 µM (active)
same,AC50,[3],0.0619 µM (active)
same,AC50,[12],0.902 µM (active)
CCC(C)N(C)C(=O)c1cc2ccccc2c(-c2ccccc2Cl)n1 (configuration not stated),outcome,AR (gene 367) [11],inactive
CCc1nc(N)nc(N)c1-c1ccc(Cl)cc1,AC50,[2],50 µM (active)
same,AC50,[12],33.9 µM (active)
CC(=O)[C@@]1(O)CC[C@H]2[C@@H]3CCC4=CC(=O)CC[C@]4(C)[C@H]3CC[C@@]21C,outcome,[2],inactive
same,outcome,[12],inactive
O=NO,outcome,[2],inactive
same,outcome,[3],inactive
CN(C)CCCN(C)CCCN(C)C,outcome,[2],inactive
same,outcome,[3],inactive
CSc1ccc(Oc2ccc(S(N)(=O)=O)cc2CN(C)C)cc1C,AC50,[2],50 µM (active)
same,AC50,[3],50 µM (active)
same,AC50,AR (gene 367) [13],62.4 µM (active)
CO[C@@H]1COCC[C@@H]1N[C@@H]1CC[C@@](C(=O)N2CCc3ncc(C(F)(F)F)cc3C2)(C(C)C)C1,outcome,[2],inactive
same,AC50,[3],21.3 µM (active)
CC(C)COC(=O)CCCCC(=O)OCC(C)C,outcome,[2],inactive
same,outcome,[3],inactive
NC(=Nc1ccccc1)Nc1ccccc1,outcome,[2],inactive
same,AC50,[3],1.79 µM (active)
same,outcome,[12],inactive
O=C(Oc1ccccc1)c1cccc(C(=O)Oc2ccccc2)c1,outcome,[2],inactive
same,outcome,AR (gene 367) [11],inactive
same,outcome,[12],inactive
same,outcome,AR (gene 367) [13],inactive
CC(C)OC(=O)C(C)(C)Oc1ccc(C(=O)c2ccc(Cl)cc2)cc1,AC50,[2],41.2 µM (active)
same,outcome,AR (gene 367) [11],inactive
same,AC50,AR (gene 367) [13],53.4 µM (active)
NC1CCCCC1,outcome,[2],inactive
same,outcome,[3],inactive
CCCCCCCC(=O)OC,outcome,[2],inactive
same,outcome,[3],inactive
O=C1NC(=O)C(c2ccccc2)(c2ccccc2)N1,AC50,[2],28.7 µM (active)
same,outcome,[3],inactive
CC(=O)OC1CC(C)OC(C)O1 (configuration not stated),outcome,[3],inactive
COC(=O)CCC(=O)OC,outcome,[2],inactive
same,outcome,[3],inactive
CN(C)C(=O)NC1(c2ccccc2)CCN(CCC[C@]2(c3ccc(Cl)c(Cl)c3)CCCN(C(=O)c3ccccc3)C2)CC1,AC50,[2],16.7 µM (active)
same,AC50,[3],14.6 µM (active)
O=C(O)c1cccnc1,outcome,[2],inactive
same,outcome,[3],inactive
same,outcome,[12],inactive
CC(N)=O,outcome,[2],inactive
same,outcome,[3],inactive
C#CC(O)C(CC)CCCC (configuration not stated),outcome,[2],inactive
same,outcome,AR (gene 367) [11],inactive
CC(C)c1cccc(C(C)C)c1,outcome,[2],inactive
same,outcome,[3],inactive
CCc1cc(C2=C(C(=O)O)N(c3ccccc3C(F)(F)F)S(=O)(=O)c3ccccc32)cc2c1OCO2,AC50,[2],25 µM (active)
same,AC50,[3],15.8 µM (active)
C=CCc1ccc(OC)c(OC)c1,outcome,[3],inactive
CC(COCC(C)OC(=O)c1ccccc1)OC(=O)c1ccccc1 (configuration not stated),outcome,[2],inactive
same,outcome,[12],inactive
O=C(O)CN(CC(=O)O)CC(=O)O,outcome,[2],inactive
same,outcome,[3],inactive
O=C(NS(=O)(=O)/C=C/c1cccs1)c1ccc(F)cc1Br,AC50,[2],3.42 µM (active)
same,AC50,AR (gene 367) [13],3.96 µM (active)
OCC(CO)n1cnc(-c2ccc(F)cc2)c1-c1ccnc(Oc2ccccc2)n1,AC50,[2],21.1 µM (active)
same,outcome,[3],inactive
CN(C)C(=O)NC1(c2ccccc2)CCN(CC[C@@]2(c3ccc(F)c(F)c3)CN(C(=O)c3ccccc3)CCO2)CC1,outcome,[2],inactive
same,AC50,[3],25.4 µM (active)
CC1=C(C)S(=O)(=O)CCS1(=O)=O,AC50,[2],88.8 µM (active)
same,outcome,[3],inactive
same,outcome,AR (gene 367) [11],inactive
same,AC50,AR (gene 367) [13],79.6 µM (active)
CC(=O)CC(c1ccccc1)c1c(O)c2ccccc2oc1=O (configuration not stated),outcome,[2],inactive
same,outcome,[3],inactive
same,outcome,[12],inactive

# From PubChem BioAssay (EPA / NIEHS)
